This is a sample that favours compounds with a hit; in the whole collection about 3.6% have one here.
Giardia FBPA inh: qHTS Assay for Inhibitors of Fructose-1,6-bisphosphate Aldolase from Giardia Lamblia. A8B2U2. purified Giardia FBPA. Potency, µM (highest dose often 59.6 µM), usual class: inhibitors. 290,000 tested, 0.71% active; note: nearly all actives have a fitted effect of over 55% in size
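Giardia FBPA (40 nM reagent) was preincubated 10 min at RT with compound (up to 57.5 uM final), then substrate plus GAPDH/TPI/NAD/arsenate coupling system with diaphorase/resazurin was added; resorufin fluorescence (525/598 nm) was read after 20 min.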
Sm TGR block: qHTS Assay for the Inhibitors of Schistosoma Mansoni Peroxiredoxins; purified TGR, DTNB reduction, TNB absorbance 405 nm; Potency, µM (highest dose often 114 µM), actives largely listed as inhibitors; 360,000 tested, 3% active; AID 485364, 2010; note: nearly all actives have a fitted effect of over 60% in size
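TGR 20 nM + NADPH 100 uM (dispensed conc.), cpd preinc 15 min RT; start with NADPH (500 uM addition) then DTNB (15 mM addition). Kinetic TNB absorbance, 405 nm filter. Four-parameter Hill fit across titration.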
AmpC inh detg: qHTS Inhibitors of AmpC Beta-Lactamase (assay with detergent); P00811; AmpC hydrolysis of nitrocefin, absorbance 480 nm, 0.01% Triton; Potency, µM (top dose mostly 114 µM), hits mostly inhibitors; 370,000 tested, 0.041% active; AID 485294, 2010; note: nearly all actives have a fitted effect of over 25% in size
Target sequence (P00811 whole entry, looked up): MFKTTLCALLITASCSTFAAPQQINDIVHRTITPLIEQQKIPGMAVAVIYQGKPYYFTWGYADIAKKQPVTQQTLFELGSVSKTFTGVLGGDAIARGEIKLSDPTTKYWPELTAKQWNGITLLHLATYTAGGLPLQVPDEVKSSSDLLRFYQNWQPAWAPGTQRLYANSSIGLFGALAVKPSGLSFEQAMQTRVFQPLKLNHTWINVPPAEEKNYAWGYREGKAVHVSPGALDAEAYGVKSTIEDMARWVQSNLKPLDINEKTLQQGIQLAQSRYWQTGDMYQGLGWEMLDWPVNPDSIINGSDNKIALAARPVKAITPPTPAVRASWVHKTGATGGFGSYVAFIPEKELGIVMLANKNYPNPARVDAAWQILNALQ
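AmpC (5.3 nM in the dispensed reagent) in 20 mM phosphate pH 7.0 with 0.01% (detergent screen) or 0.0001% Triton X-100 was preincubated with compounds for 15 min at room temperature. Nitrocefin was then added from an 800 uM solution, and hydrolysis was followed at 480 nm.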
AmpC no deterg: qHTS Inhibitors of AmpC Beta-Lactamase (assay without detergent) | P00811 | Potency, µM (titrated, usually from 57.1 µM), most hits filed as inhibitors | AmpC nitrocefin hydrolysis, absorbance 480 nm, 0.0001% Triton | 330,000 tested, 0.52% active | AID 485341, 2010; note: nearly all actives have a fitted effect of over 20% in size
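20 mM phosphate pH 7.0 + 0.01% (detergent screen) or 0.0001% Triton X-100; 5.3 nM AmpC reagent; cpd preinc 15 min RT; nitrocefin (800 uM stock) to start; A480 q20 s × 4 min; Activity was normalised to no-enzyme and no-compound control wells.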
Large screens that a line does not name were inactive. Calls come from the whole dose curve; as a rule, active = well fitted curve in the direction sought with a large enough effect; inconclusive = small, poorly fitted or top-dose-only effect, or another doubt; inactive = no such curve, though single readings can be large; an effect the other way counts as inactive or inconclusive.

O=C(CSc1nnc2scc(-c3ccc(Cl)cc3)n12)Nc1ccc(F)cc1	none (no result: Giardia FBPA inh, AmpC no deterg)
O=C(c1ccc(F)cc1)[C@@H]1[C@@H](C(=O)c2ccccc2)[C@@]2(C(=O)Nc3ccccc32)[C@H]2c3ccccc3C=CN12	Giardia FBPA inh inconclusive, Sm TGR block 45µM
Cc1ccc(CNS(=O)(=O)c2ccc(F)c(F)c2)n1C	Sm TGR block 20µM
O=C(Cc1ccccc1)Nc1nc2ccc(Cl)cc2c2nc(-c3ccco3)nn12	none (no result: Sm TGR block, AmpC inh detg, AmpC no deterg)
Cn1c(NC(=O)/C=C/c2ccco2)cc(=O)n(C)c1=O	Sm TGR block 28.2µM
COc1ccc(CCNC(=O)/C(C#N)=C/c2ccc(OCC(=O)NCC3CCCO3)cc2)cc1OC (stereo not given)	none
O=C(CNS(=O)(=O)c1ccc(F)cc1)Nc1ccc(C(F)(F)F)cc1	none
COc1ccc(C(=O)N2CCC3(CCCN(C(=O)Nc4cccc(C#N)c4)C3)CC2)cc1	none (no result: Sm TGR block, AmpC inh detg, AmpC no deterg)
CCOC(=O)C1C2C=CC3(CN(Cc4ccco4)C(=O)C13)O2 (stereo not given)	Sm TGR block 32µM
O=c1ccn(-c2cccc(C(F)(F)F)c2)nc1-c1ccn(-c2ccccc2F)n1	Giardia FBPA inh 15.8µM
CCOC(=O)c1c(/N=C/c2c(O)n(-c3cccc(C)c3)c(=O)[nH]c2=O)sc2c1CCCC2	Sm TGR block 89.1µM, AmpC inh detg inconclusive
COc1ccccc1NC(=O)CCN1CCC(C(N)=O)CC1	none (no result: Giardia FBPA inh, AmpC no deterg)
Cc1ccccc1CNC(=O)c1cnc2sc(N3CCC(C)CC3)nn2c1=O	none (no result: Giardia FBPA inh, AmpC no deterg)
COc1ccc(CC2(C)OC(c3ccc([N+](=O)[O-])cc3)=NN2C(C)=O)cc1 (stereo not given)	none
Cc1onc(-c2c(F)cccc2Cl)c1C(=O)OCC(=O)NCc1ccco1	Sm TGR block 18µM
CCC(=O)Nc1cccc(NC(=S)NC(=O)c2cccc(C)c2)c1	Sm TGR block 40µM
O=c1c(Cl)c(Cl)cnn1Cc1ccc(F)cc1	Sm TGR block 20µM
O=C(CN1CCN(C(=O)c2ccco2)CC1)N1CCc2[nH]c3ccccc3c2C1	Giardia FBPA inh inconclusive, Sm TGR block 20µM
CCOc1ccc(-c2n[nH]c(C(=O)NN)c2C)cc1	AmpC no deterg 28.2µM
COc1ccccc1CCNC(=O)C(=O)NCC(c1ccco1)S(=O)(=O)c1ccccc1 (stereo not given)	Sm TGR block 35µM (no result: Giardia FBPA inh, AmpC no deterg)
COc1ccc(CNC(=O)Cn2ncn3c(cc4ccccc43)c2=O)cc1	none
CCOc1ccc(/C=C2\SC(=O)N(CCNC(=O)C3COc4ccccc4O3)C2=O)cc1OC (stereo not given)	Sm TGR block 35µM
Nc1c(S(=O)(=O)c2ccccc2)c2nc3ccccc3nc2n1Cc1ccco1	Sm TGR block 18µM
COc1ccc(NC(=O)CCS(=O)(=O)c2nc(-c3cccs3)cc(C(F)(F)F)n2)cc1OC	Sm TGR block 40µM (no result: Giardia FBPA inh, AmpC no deterg)
C=CCn1c(SCC(=O)N2CCOCC2)nc2scc(-c3ccco3)c2c1=O	Giardia FBPA inh inconclusive, Sm TGR block 4.47µM, AmpC inh detg inconclusive
CCC1CCCCN1S(=O)(=O)c1ccc(C(=O)N(CCCN(C)C)c2nc3cc4c(cc3s2)OCO4)cc1 (stereo not given)	none (no result: Giardia FBPA inh)
CCC(C)c1ccc(NC(=S)Nc2ccc(OC)c(OC)c2)cc1 (stereo not given)	none
Cc1nc(C)c(/C(O)=C/c2nc3ccc([N+](=O)[O-])cc3oc2=O)o1	Giardia FBPA inh 13µM
CCn1ncc(Cl)c1C(=O)NC(=S)Nc1ccccc1Br	Sm TGR block 28µM (no result: Giardia FBPA inh)
O=C(NC(Cc1cc(=O)[nH]c2ccccc12)C(=O)O)c1ccc(Cl)cc1 (stereo not given)	none (no result: Sm TGR block, AmpC inh detg, AmpC no deterg)
C=CC(=O)N=c1sc2ccccc2n1-c1ccccc1	Sm TGR block 40µM
COc1ccc(-c2nn(-c3ccccc3)cc2C(=O)O)cc1	AmpC inh detg inconclusive
COc1ccc(C(C)=O)cc1COC(=O)Cc1cc(OC)c(OC)c(OC)c1	Sm TGR block 11µM, AmpC inh detg inconclusive
O=C1c2oc3ccccc3c(=O)c2C(c2ccccc2F)N1Cc1ccc2c(c1)OCO2 (stereo not given)	none (no result: Giardia FBPA inh, AmpC no deterg)
Cc1[nH]c2ccc(-c3n[nH]c(=S)n3-c3ccccc3)cc2c1C	none
Cc1c(-c2ccccc2)n[nH]c1C(=O)NN	none
[O-]/C(=C(\C(=S)NCc1ccco1)[n+]1ccccc1)c1ccccc1Br	Sm TGR block 25.1µM
CCC(=O)N1c2ccc(S(=O)(=O)N3CCN(c4ccc([N+](=O)[O-])cc4)CC3)cc2CC1C (stereo not given)	none
